The target of test [1] is Glutathione peroxidase 1 (Homo sapiens) (UniProt P07203). As to the kind of experiment: Primary qHTS Assay for Inhibitors of Recombinant Selenoprotein Glutathione Peroxidase 1 (GPX1) (AID 1845191). Also: nearly all actives have a fitted effect of over 65% in size. As to activity, negative = inhibition: % is scaled to controls: 0 for no effect and ±100 for the full control effect. In short, it runs like this: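 NADPH consumption tracked by fluorescence at 340/450 nm between t=0 and t=15 min, room temperature. Final mix: 10 nM GPX1, 100 nM glutathione reductase, 1 mM GSH, 0.5 mM NADPH, 0.5 mM cumene hydroperoxide, 0.01% BSA; 30 min compound–enzyme preincubation.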
Sequence of Glutathione peroxidase 1 (Homo sapiens) (P07203 whole entry, looked up): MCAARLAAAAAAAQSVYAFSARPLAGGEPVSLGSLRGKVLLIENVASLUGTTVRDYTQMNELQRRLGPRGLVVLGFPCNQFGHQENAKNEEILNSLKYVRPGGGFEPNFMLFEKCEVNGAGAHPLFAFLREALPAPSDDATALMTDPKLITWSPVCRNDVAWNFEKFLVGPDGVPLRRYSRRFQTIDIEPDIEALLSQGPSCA
For orientation: qHTS replaces the single test concentration by a dilution series.

Test [2] addresses Phospholipid hydroperoxide glutathione peroxidase GPX4 (Homo sapiens) (UniProt P36969). As to the kind of experiment: Primary qHTS Assay for Inhibitors of Recombinant Selenoprotein Glutathione Peroxidase 4 (GPX4) (AID 1845192). Also: nearly all actives have a fitted effect of over 65% in size. As to activity change, negative = inhibition: series mostly up to about 50 µM; % is scaled to controls: 0 for no effect and ±100 for the full control effect. In short, it runs like this:
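NADPH consumption followed by fluorescence at 340/450 nm, t=0 and after 15 min at room temperature. Reaction started with cumene hydroperoxide (0.5 mM final) after 30 min compound–GPX4 preincubation; final 200 nM GPX4, 100 nM GR, 1 mM GSH, 0.5 mM NADPH.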

Test [3] concerns the target Luciferin 4-monooxygenase (Photinus pyralis) (UniProt P08659). As to the kind of experiment: Primary firefly luciferase (FLuc) qHTS assay for identification of artifact compounds. (AID 1845220). Also: nearly all actives have a fitted effect of over 60% in size. Also: potency is read from the fitted curve at half-maximal effect.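 As to activity change, negative = inhibition: series mostly up to about 54 µM; plate controls were DMSO vehicle for no effect and no enzyme for full effect.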 The essentials:
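FLuc 10 nM; luciferin 10 uM; ATP 10 uM; Tris-acetate pH 7.6, Mg-acetate 10 mM; 15 min RT preincubation; 5 min reaction; luminescence.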

Test [4] is described as follows: Primary fluorescence-based thiol-reactive (MSTI) qHTS assay for identification of artifact compounds. (AID 1845221). Also: nearly all actives have a fitted effect of over 65% in size. Also: potency is read from the fitted curve at half-maximal effect.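 As to activity change, negative = thiol reactive: series mostly up to about 54 µM; thiol-reactive compounds lower the probe fluorescence signal.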 In short, it runs like this:
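Compounds were incubated 1 h at room temperature in the dark with the MSTI probe (4 uM) in PBS pH 7.4, 2% DMSO. Signals were normalized between Acetyl-MSTI and MSTI.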

For test [5], the system named is Nanoluciferase (engineered Oplophorus gracilirostris luciferase). Put plainly: Primary Nanoluciferase (NLuc) qHTS assay for identification of artifact compounds. (AID 1845222).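 Also: NLuc secreted into diluted conditioned medium of S16 cells; series mostly up to about 54 µM; 0% = DMSO and -100% = no enzyme.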 In short, it runs like this: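 NLuc from S16 cell medium (1:55) plus test compounds, 15 min, room temperature. Luminescence after Nano-Glo (1:100) addition, 5 min.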
The nature of test [6]: Primary redox qHTS assay for identification of artifact compounds. (AID 1845223).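 Also: 0% = DMSO and 100% = reference compound.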 In short, it runs like this:
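Redox-cycling detection via DTT (250 uM final) oxidation coupled to Amplex Red (25 uM)/HRP (250 mU/mL) in HBSS. 15 min preincubation plus 30 min after DTT, room temperature. Ex/Em 525/598 nm; 4-parameter Hill fit against DMSO and 10 uM DA3003.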

SMILES strings stand for the structures. Unmarked numbers belong to inactive results. Results filed as inconclusive are left out. Activity calls are given as the source filed them. Calls follow the shape of the dose curve; as a rule, active = well fitted curve in the direction sought with a large enough effect; inconclusive = small, poorly fitted or top-dose-only effect, or another doubt; inactive = no such curve, though single readings can be large; an effect the other way counts as inactive or inconclusive.

Sequence of Phospholipid hydroperoxide glutathione peroxidase GPX4 (Homo sapiens) (P36969 whole entry, looked up): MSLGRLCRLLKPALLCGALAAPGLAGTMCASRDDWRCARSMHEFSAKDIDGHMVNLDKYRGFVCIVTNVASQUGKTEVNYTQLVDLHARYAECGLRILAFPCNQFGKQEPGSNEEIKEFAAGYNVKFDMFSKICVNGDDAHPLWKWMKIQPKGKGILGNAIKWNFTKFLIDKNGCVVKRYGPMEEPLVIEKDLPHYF

On to `COC1C(O)C(OC2CCC3(C)C(CCC45CCC6C7(COC(=O)C7)OC4(O)C6(C)CCC35)C2)OC(C)C1OC1OC(CO)C(OC2OC(CO)C(O)C(O)C2O)C(O)C1O` (centres undefined), for which the Potency entry in test [1] and in test [2] was “inactive” throughout. In addition, in test [3], the activity change, negative = inhibition is 0.42% [at 11.6 µM]. In addition, in test [4], the activity change, negative = thiol reactive was 19.5% [at 11.5 µM]. Further, the activity, negative = inhibition in test [5] is 4.19% [at 11.6 µM]. In addition, the redox activity (% of DA3003) in test [6] is 3.19% [at 11.5 µM].

For `C=CC1(C)CC(O)C(C(=C)C(=O)OC)C(O)C1C(=C)CO` (centres undefined), the Potency result in test [1], in test [2], in test [3], in test [4], in test [5] and in test [6] was “inactive” throughout.

With `O=C(Nc1cccnc1)c1cc(-c2ccnc(F)c2)ccc1OCc1ccccc1`, the Potency result in test [1], in test [2], in test [3], in test [4], in test [5] and in test [6] was “inactive” each time.

For `COc1ccc(C[C@H]2COC(=O)[C@@H]2Cc2ccc(O[C@@H]3O[C@H](CO)[C@@H](O)[C@H](O)[C@H]3O)c(OC)c2)cc1OC`, the Potency result in test [1], in test [2], in test [3], in test [4], in test [5] and in test [6] was “inactive” throughout.

For the compound `C=C1C(=O)OC2/C=C(\CO)CC/C=C(\C=O)C(OC)C(OC(=O)C(C)CC)C12` (centres undefined), the Potency result in test [1], in test [2], in test [3], in test [5] and in test [6] was “inactive” in each case. For the same compound, the Potency in test [4] is 4120 nM (active).

Regarding `C/C=C\NC(=O)C1NC(=O)C(CC(N)=O)NC(=O)C(NC(=O)C(=O)C(C)CC)Cc2ccc(O)c(c2)-c2cccc3c2NC(=O)C3(O)C1O` (centres undefined), the Potency entry in test [1], in test [2], in test [3], in test [4], in test [5] and in test [6] was “inactive” each time.

Take `CC1(C)CN(C(=O)c2ccc(-c3cccc4nc(NC(=O)C5CC5)nn34)cc2)C1`: the Potency result in test [1], in test [2], in test [3], in test [4], in test [5] and in test [6] was “inactive” each time.

As to `COC1CC(O[C@H]2CC[C@]3(C)C4CC[C@@]5(C)C(=O)[C@]4(CC[C@@H]3C2)CC[C@@H]5C2=CC(=O)OC2)OC(C)C1OC1OC(COC2OC(CO)C(O)C(O)C2O)C(O)C(O)C1O` (some centres undefined), the Potency result in test [1] and in test [2] was “inactive” throughout. The outcome in test [3] is “inactive [at 11.6 µM]”. In test [4], the activity change, negative = thiol reactive is 91.7% [at 11.5 µM]. Further, the activity, negative = inhibition in test [5] is 0% [at 11.6 µM]. Moreover, the redox activity (% of DA3003) in test [6] was 13.6% [at 11.5 µM].

Regarding `Cc1ccccc1CN1CCn2c1nc1c(c2=O)CN(Cc2ccccc2)CC1`, the Potency entry in test [1], in test [2], in test [3], in test [4], in test [5] and in test [6] was “inactive” in each case.

Take `Cc1ccc(S(=O)(=O)N2CCC[C@H]2c2ccc(F)cc2)cc1`: the Potency entry in test [1], in test [2], in test [3], in test [4], in test [5] and in test [6] was “inactive” in each case.

Regarding `C/C=C(/C)C(=O)O[C@H]1[C@H](OC(=O)/C(C)=C\C)[C@@]23C(CC1(C)C)[C@]1(CCC4[C@@]5(C)CC[C@H](O[C@@H]6O[C@H](C(=O)O)[C@@H](O)[C@H](O[C@@H]7O[C@H](CO)[C@H](O)[C@H](O)[C@H]7O[C@@H]7O[C@@H](C)[C@H](O)[C@@H](O)[C@H]7O[C@@H]7OC[C@@H](O)[C@H](O)[C@H]7O)[C@H]6O[C@@H]6O[C@H](CO)[C@H](O)[C@H](O)[C@H]6O)C(C)(C)C5CC[C@@]4(C)[C@]1(C)C[C@H]2O)O[C@H]3O` (some centres undefined), the values for the activity, negative = inhibition in test [1] and in test [5] were -2.94% [at 9.52 µM] and 3.76% [at 11.6 µM], respectively. In addition, the figures for the activity change, negative = inhibition in test [2] and in test [3] were -2.35% [at 9.73 µM] and 4.78% [at 11.6 µM], respectively. Also, in test [4], the activity change, negative = thiol reactive is 718% [at 11.5 µM]. In addition, the redox activity (% of DA3003) in test [6] is 13% [at 11.5 µM].

Turning to `C[C@@H](O[C@H]1OCCN(Cc2nn(P(=O)(O)O)c(=O)[nH]2)[C@H]1c1ccc(F)cc1)c1cc(C(F)(F)F)cc(C(F)(F)F)c1`, the Potency entry in test [1], in test [2], in test [3], in test [4], in test [5] and in test [6] was “inactive” throughout.

Take `OC(c1ccc(-c2ccc(CN3CCN(Cc4ccncc4)CC3)cc2)c(F)c1)(C(F)(F)F)C(F)(F)F`: the Potency entry in test [1], in test [2], in test [3], in test [4], in test [5] and in test [6] was “inactive” throughout.

For `CN(c1ccc(NC(=O)Nc2ccccc2)cc1)S(=O)(=O)c1cnn(-c2ccc(F)cc2)c1`, the Potency entry in test [1], in test [2], in test [3], in test [4], in test [5] and in test [6] was “inactive” each time.

With `CC(C)(C)c1ccc(NC(=O)N2CCN(c3ncccc3Cl)CC2)cc1`, the Potency entry in test [1], in test [2], in test [3], in test [4], in test [5] and in test [6] was “inactive” in each case.

On to `CCOC(=O)C1=Cc2ccc(C(F)(F)C(F)(F)F)cc2N=C(N)C1`, for which the Potency entry in test [1], in test [2], in test [3], in test [4], in test [5] and in test [6] was “inactive” each time.

Regarding `C/C=C(/C)C(=O)O[C@@H]1C[C@@H](OC(=O)CC(C)C)C2(C)C3C(=O)C=C(C)C2C3C1(C)C` (some centres undefined), the Potency entry in test [1], in test [2], in test [3], in test [4], in test [5] and in test [6] was “inactive” each time.

In the case of `Cc1ccc(-c2cn3c4c(sc3n2)CCCC4)cc1`, the Potency entry in test [1], in test [2], in test [4], in test [5] and in test [6] was “inactive” in each case. Besides, in test [3], the Potency was 190 nM (active).

As to `CC(C)NC(=O)N1CC[C@H](N=C2Nc3cc(F)ccc3N(CC(F)F)c3ccc(Cl)cc32)C1`, the Potency result in test [1] and in test [2] was “inactive” each time. Further, the activity change, negative = inhibition in test [3] is 1.25% [at 11.6 µM]. In addition, the activity change, negative = thiol reactive in test [4] was 70.3% [at 11.5 µM]. Also, the activity, negative = inhibition in test [5] was 1.94% [at 11.6 µM]. In test [6], the redox activity (% of DA3003) is 12.5% [at 11.5 µM].

The values above are taken from PubChem BioAssay (NCATS).
